Source: the supplement of paper PMC9897528
A number with no mark means an inactive call.

Test system: Scedosporium aurantiacum CBS 136046
Assay: growth inhibition relative to DMSO control (OD600); higher = more antifungal activity, active = 80 or more; extreme values may be limits of the assay
Conditions: 5 µM; 72 h; 37 °C
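Further: conidia screened in RPMI 1640 medium under 5% CO2, growth read by spectrophotometer, medium with 0.5% DMSO serving as the untreated reference.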

| Structure (SMILES) | growth inhibition [%] |
| --- | --- |
| O=C(Nc1nnc(-c2ccc(Cl)cc2)o1)c1ccc(F)cc1 | 48.5 |
| CC(C)/N=c1\cc2n(-c3ccc(Cl)cc3)c3ccccc3nc-2cc1Nc1ccc(Cl)cc1 | 24.6 |
| CC(=O)N1c2ccccc2NC2=C(C(=O)CC(C)(C)C2)C1c1ccc(OCc2ccccc2)cc1 (configuration not stated) | 15.4 |
| CONC(=N)c1ccc(-c2ccc(-c3ccc(C(=N)NOC)cc3)o2)cc1 | 29.9 |
| OB1OCc2cc(Cl)ccc21 | 6.18 |
| O=C1NC(=S)N/C1=C\c1cc(Br)cc(Br)c1O | 12.6 |
| COc1ccc(SC(=O)N[C@H](CCC(=O)O)C(=O)O)cc1 | 24.2 |
| CC(C)(C)c1ccc(Oc2ccc(N)cc2)cc1 | 15.8 |
| CCc1cc(Cc2cnc(N)nc2N)cc2c1N(C)CCC2C (configuration not stated) | 16.8 |
| CCc1ccccc1OCCN1CCCCCC1 | 26.2 |
| O=c1cc(Nc2ccc3ccccc3c2)[nH]c(=O)[nH]1 | 0.738 |
| N[C@H]1CCC[C@H]1C(=O)O | 4.68 |
| O=C(c1ccc(F)cc1)N1CCN2C(=O)c3ccccc3C12c1ccccc1 (configuration not stated) | 12.5 |
| O=C(Cn1cnc2ccccc2c1=O)Nc1ccccc1 | 1.51 |
| NC(=S)N/N=C/c1ncccc1N | 23.2 |
| CC(C)(C)OC(=O)NCc1ccc(C(=O)N[C@H]2CCOC2=O)cc1 | 15.3 |
| CC(=O)Oc1ccccc1C(=O)Nc1ncc([N+](=O)[O-])s1 | 12.7 |
